A short description of assay [1]: anti-His antibody binders, primary screen, artefact control for SMM control protein annotation, biochemical, small-molecule microarray, 635 nm fluorescence (AID 1128).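 Note: score merges feature fluorescence with signal-to-noise for each printed compound spot.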 Conditions: anti-His Alexa647 antibody binding, higher = more signal.
Assay [2] deals with Human papillomavirus type 1a E7 protein (residues 1-88). In words: HPV1a E7 small-molecule binders, primary screen, biochemical, small-molecule microarray, residues 1-88, 635 nm (AID 1129). Particulars: small-molecule microarray binding, fluorescence 635 nm; higher = more signal.
Assay [3] concerns the target Focal adhesion kinase 1 (Homo sapiens) (UniProt Q05397). Briefly: small-molecule microarray binders of FAK, primary screen, biochemical, 635/667 nm fluorescence, BSA, DTT (AID 1130).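 Note: composite of spot emission at 667 nm and signal to noise over triplicate slides.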 Conditions: PTK2 binding, 635 nm fluorescence, higher = more signal.
The test system of assay [4] is Fibrinogen (Alexa647-labelled). Briefly: fibrinogen binders on compound microarrays, profiling panel, artefact control for SMM control-protein annotation, biochemical, small-molecule microarray, 635/667 nm fluorescence (AID 1131).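 Note: z-score merges 667 nm fluorescence with per-spot signal-to-noise over triplicate slides.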 Conditions: fibrinogen-A647 binding fluorescence, higher = more signal.
Assay [5] addresses Follistatin (Homo sapiens) (UniProt P19883). In words: follistatin binders on small-molecule microarrays, primary screen, biochemical, small-molecule microarray, 635/667 nm fluorescence (AID 1132). Particulars: FST binding, 635 nm fluorescence, higher = more signal.
Assay [6] has as its target Fibroblast growth factor 2 (Homo sapiens) (UniProt P09038). In words: FGF2 binders on small-molecule microarrays, primary screen, biochemical, small-molecule microarray, 635/667 nm fluorescence (AID 1133). Conditions: small-molecule microarray binding, FGF2, fluorescence 635/667; higher = more signal.
The nature of assay [7]: mitochondrial membrane potential change in A549 cells, profiling panel, cell-based, JC-1 fluorescence, basal, 24 h, 100 nL (AID 1138).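 Note: A549 lung adenocarcinoma cells under basal conditions with no added stimulus; test concentration not given here.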 Conditions: higher = more signal.
A further assay has as its system Lefty1. Briefly: Lefty1 binders on small-molecule microarrays, primary screen, biochemical, small-molecule microarray, 635/667 nm fluorescence (AID 1139). Particulars: small-molecule microarray binding, fluorescence 635/667; higher = more signal.
Assay [8] concerns wheat germ agglutinin (Triticum aestivum), Alexa647-labelled. In words: wheat germ agglutinin binders on compound microarrays, profiling panel, artefact control for SMM control-protein annotation, biochemical, small-molecule microarray, 635/667 nm fluorescence (AID 1140).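 Note: score merges 667 nm feature emission with signal to noise over triplicate slides.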 Particulars: WGA-A647 binding, 635 nm fluorescence, higher = more signal.
Assay [9] concerns the target Luciferin 4-monooxygenase (Photinus pyralis) (UniProt P08659). Briefly: firefly luciferase enzyme inhibitors, primary screen, biochemical, luminescence, purified enzyme, 2006 set (AID 1141).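 Note: cell-free assay with purified firefly luciferase at 100 ng per well in PBS; test concentration not given here.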 Particulars: SteadyGlo luminescence, 30 min, higher = more signal, called active from +8 up or from −8 down.
The test system of assay [10] is Wnt5a (protein binding on small-molecule microarray). Briefly: Wnt5a binders on small-molecule microarray, primary screen, biophysical, 635/667 nm fluorescence (AID 1142).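 Note: fluorescence read at 667 nm with signal to noise per printed feature.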 Particulars: 635 nm fluorescence, higher = more signal.
A short description of assay [11]: cell viability in Huh7 cells, primary screen, cytotoxicity control for HCV replication inhibitor project, CellTiter-Glo luminescence, basal, 48 h (AID 1143).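 Note: Huh7 hepatoma cells carrying a hepatitis C replication reporter with no stimulus; test concentration not given here.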 Particulars: Huh7 HCV replicon, higher = more signal, called active from +8 up or from −8 down. A general note: Cellular ATP, detected with luciferase, serves as a proxy for viable cell number.
Assay [12] is described as follows: P. aeruginosa biofilm formation inhibitors, primary screen, PAO1 strain, BacTiter-Glo luminescence, LB-PBS (AID 1144). Particulars: 12 h, higher = more signal.
Assay [13] can be described thus: CREB reporter modulators without forskolin, primary screen, cell-based, PC12, CRE-LacZ reporter, unstimulated (AID 1145). Particulars: no forskolin, luminescence, 4.5 h, higher = more signal, called active from +8 up or from −8 down.
The nature of assay [14]: CREB reporter modulators under forskolin, primary screen, cell-based, PC12, CRE-LacZ reporter, forskolin-stimulated (AID 1146).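 Note: PC12 cells with 6xCRE LacZ reporter stimulated by forskolin 10 µM; beta-galactosidase reporter signal reflecting CREB driven transcription.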 Conditions: luminescence, 4.5 h, higher = more signal, called active from +8 up or from −8 down.
Assay [15] has as its target Streptavidin (Streptomyces avidinii) (UniProt P22629). Briefly: streptavidin binders on small-molecule microarray, primary screen, artefact control for SMM compound annotation, biophysical, 635/667 nm fluorescence (AID 1147).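 Note: signal reflects streptavidin binding to arrayed compounds as a control protein.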 Conditions: streptavidin binding, higher = more signal.
A short description of assay [16]: small-molecule binders of probe aInhba, primary screen, biochemical, small-molecule microarray, 635/667 nm fluorescence (AID 1148).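 Note: score merges 667nm spot fluorescence with signal-to-noise for antibody binding to printed compounds.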 Particulars: higher = more signal.
The target of assay [17] is Torsin-1A (Homo sapiens) (UniProt O14656). Briefly: torsin A binders from cell lysate, primary screen, small-molecule microarray, wild-type, 635/667 nm (AID 1149). Particulars: COS7 hTOR1A-WT lysate, 635 nm fluorescence, higher = more signal.
Assay [18] shares this target. In words: small-molecule binders of mutant TOR1A in lysate, primary screen, cell lysate, small-molecule microarray, COS7 lysate, 635/667 nm fluorescence (AID 1150).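 Note: score pools 667 nm emission and signal to noise measuring lysate protein binding.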 Conditions: COS7 hTOR1A mutant lysate, 635 nm fluorescence, higher = more signal.
The subject of assay [19] is Sonic hedgehog protein (Shh). In words: small-molecule binders of Shh protein, primary screen, biochemical, small-molecule microarray, 635/667 nm fluorescence (AID 1151).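 Note: Shh protein binding to compounds spotted on small-molecule microarray slides; score combines spot fluorescence intensity with signal-to-noise across triplicate slides.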 Conditions: small-molecule microarray binding, 635 nm fluorescence; higher = more signal.

Molecules are shown by their SMILES. Active and inactive are the calls of the source. Unless noted, the rule behind the calls is not given here.

Sequence of Luciferin 4-monooxygenase (Photinus pyralis) (P08659 whole entry, looked up): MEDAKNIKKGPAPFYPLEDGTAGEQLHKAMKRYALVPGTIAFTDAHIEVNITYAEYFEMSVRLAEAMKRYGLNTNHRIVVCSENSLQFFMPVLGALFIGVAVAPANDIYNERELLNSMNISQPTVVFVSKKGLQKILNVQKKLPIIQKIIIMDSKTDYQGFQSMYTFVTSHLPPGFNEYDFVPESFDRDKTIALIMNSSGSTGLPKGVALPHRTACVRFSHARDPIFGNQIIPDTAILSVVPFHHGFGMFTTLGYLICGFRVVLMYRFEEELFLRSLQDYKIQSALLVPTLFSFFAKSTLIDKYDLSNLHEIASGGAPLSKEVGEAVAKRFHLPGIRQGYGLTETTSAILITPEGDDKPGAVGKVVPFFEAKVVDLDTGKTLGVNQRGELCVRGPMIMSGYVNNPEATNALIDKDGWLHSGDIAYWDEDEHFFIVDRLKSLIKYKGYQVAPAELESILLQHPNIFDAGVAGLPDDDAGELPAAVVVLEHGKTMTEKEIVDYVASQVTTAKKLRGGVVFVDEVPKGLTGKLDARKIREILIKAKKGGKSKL
Sequence of Torsin-1A (Homo sapiens) (O14656 whole entry, looked up): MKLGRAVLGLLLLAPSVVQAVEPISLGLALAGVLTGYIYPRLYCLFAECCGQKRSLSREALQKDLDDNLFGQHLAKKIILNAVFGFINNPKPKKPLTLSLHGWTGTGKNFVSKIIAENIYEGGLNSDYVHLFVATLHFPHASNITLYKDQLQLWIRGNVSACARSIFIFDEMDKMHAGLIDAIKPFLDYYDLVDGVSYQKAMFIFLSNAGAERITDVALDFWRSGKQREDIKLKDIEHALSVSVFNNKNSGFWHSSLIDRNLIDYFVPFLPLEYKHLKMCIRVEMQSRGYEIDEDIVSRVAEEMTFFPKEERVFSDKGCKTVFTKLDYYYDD
Sequence of Streptavidin (Streptomyces avidinii) (P22629 whole entry, looked up): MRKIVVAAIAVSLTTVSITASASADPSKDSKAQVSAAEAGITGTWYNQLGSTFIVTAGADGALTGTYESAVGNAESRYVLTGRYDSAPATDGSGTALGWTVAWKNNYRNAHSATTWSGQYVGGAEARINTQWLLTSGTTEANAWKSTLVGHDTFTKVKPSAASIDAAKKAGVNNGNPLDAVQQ
Sequence of Focal adhesion kinase 1 (Homo sapiens) (Q05397 whole entry, looked up): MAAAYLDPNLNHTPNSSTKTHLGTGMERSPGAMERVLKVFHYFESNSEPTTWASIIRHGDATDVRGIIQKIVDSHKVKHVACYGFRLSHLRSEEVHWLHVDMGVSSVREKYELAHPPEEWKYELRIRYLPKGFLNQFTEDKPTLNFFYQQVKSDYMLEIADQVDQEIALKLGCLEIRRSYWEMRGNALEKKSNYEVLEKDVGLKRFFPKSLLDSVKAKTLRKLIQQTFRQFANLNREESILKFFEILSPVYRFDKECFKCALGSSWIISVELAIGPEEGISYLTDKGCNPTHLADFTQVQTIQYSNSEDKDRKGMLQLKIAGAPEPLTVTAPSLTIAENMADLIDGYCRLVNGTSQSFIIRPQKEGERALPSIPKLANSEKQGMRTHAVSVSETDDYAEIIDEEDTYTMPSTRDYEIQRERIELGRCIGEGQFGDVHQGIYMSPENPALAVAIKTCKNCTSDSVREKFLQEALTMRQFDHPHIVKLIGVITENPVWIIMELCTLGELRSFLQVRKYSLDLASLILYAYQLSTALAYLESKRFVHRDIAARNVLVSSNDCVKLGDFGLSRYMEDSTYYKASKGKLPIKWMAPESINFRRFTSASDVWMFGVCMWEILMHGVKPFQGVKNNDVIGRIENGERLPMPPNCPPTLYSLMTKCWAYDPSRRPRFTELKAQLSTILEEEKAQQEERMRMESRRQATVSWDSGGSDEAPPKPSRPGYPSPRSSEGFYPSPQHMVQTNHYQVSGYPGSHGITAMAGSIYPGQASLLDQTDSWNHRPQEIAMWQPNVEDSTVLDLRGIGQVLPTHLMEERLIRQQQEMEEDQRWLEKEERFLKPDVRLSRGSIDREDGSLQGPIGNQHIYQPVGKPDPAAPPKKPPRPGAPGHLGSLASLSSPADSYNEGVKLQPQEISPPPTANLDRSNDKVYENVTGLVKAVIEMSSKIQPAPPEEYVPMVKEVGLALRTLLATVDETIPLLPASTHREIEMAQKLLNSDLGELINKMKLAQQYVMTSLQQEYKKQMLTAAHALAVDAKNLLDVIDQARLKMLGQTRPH
Sequence of Follistatin (Homo sapiens) (P19883 whole entry, looked up): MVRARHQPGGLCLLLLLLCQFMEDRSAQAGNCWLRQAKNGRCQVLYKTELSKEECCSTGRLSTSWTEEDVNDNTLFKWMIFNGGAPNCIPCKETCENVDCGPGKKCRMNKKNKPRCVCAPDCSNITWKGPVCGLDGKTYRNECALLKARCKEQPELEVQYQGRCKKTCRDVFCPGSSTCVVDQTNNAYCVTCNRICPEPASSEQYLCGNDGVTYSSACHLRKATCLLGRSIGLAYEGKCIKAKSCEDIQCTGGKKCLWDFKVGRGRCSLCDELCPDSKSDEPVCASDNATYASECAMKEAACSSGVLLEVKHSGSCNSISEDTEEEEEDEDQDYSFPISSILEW
Sequence of Fibroblast growth factor 2 (Homo sapiens) (P09038 whole entry, looked up): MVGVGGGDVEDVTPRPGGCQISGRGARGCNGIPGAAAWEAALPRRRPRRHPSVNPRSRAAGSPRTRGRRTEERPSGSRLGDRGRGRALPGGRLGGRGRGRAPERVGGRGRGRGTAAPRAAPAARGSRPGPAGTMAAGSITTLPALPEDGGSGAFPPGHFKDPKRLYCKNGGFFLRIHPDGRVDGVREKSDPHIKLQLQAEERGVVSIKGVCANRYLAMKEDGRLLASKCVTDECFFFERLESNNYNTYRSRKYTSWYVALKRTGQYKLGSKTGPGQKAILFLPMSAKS

In the case of `CC1CC/C=C\[C@H]2OC34C=CCN(CCN5CCOCC5)C(=O)[C@H]3N(CCCCCCO)C(=O)[C@@H]4C2C(=O)O1` (stereo not given in full), the composite z-score in assay [1] was -0.37; in assay [2], -0.986; in assay [3], -0.411; in assay [4], -2.12; in assay [5], 0.0859; in assay [6], -0.649. Moreover, the composite z-score in the assay with Lefty1 was -0.259; in assay [8], -0.7; in [10] it was -0.603; in assay [15], -0.66; in [16], -0.104; with Torsin-1A (Homo sapiens) [17], -1.52. The composite z-score in the assay with Torsin-1A (Homo sapiens) [18] is -0.948; in assay [19], 0.527. For the same compound, the z-score in assay [7] is 0.746; in assay [9] it was -0.934 (inactive); in assay [11], 0.524 (inactive); in [12], 0.0591 (inactive); in [13] it was 0.605 (inactive); in assay [14] it was 0.241 (inactive).

For the compound `COc1cccc(C[C@H]2C[C@@H](CO[Si](C(C)C)(C(C)C)C(C)C)N3C(=O)[C@@]4(C(C)=O)O[C@@]23[C@@H]2C(=O)N(C)C(=O)[C@@H]24)c1`, the composite z-score was -0.265 in [1]; 0.681 in [2]; 0.0669 in assay [3]; 0.529 in [4]; 0.897 in assay [5]; 1.25 in assay [6]. Further, the composite z-score in the assay with Lefty1 worked out at 1.4; in assay [8], 0.326; in assay [10] it was 0.0121; in assay [15], 0.0285; in assay [16], 0.2; with Torsin-1A (Homo sapiens) [17], 0.241. Besides, the composite z-score worked out at 0.0185 in the assay with Torsin-1A (Homo sapiens) [18] and 1.3 in assay [19]. In addition, the z-score is 0.189 in assay [7]; 0.768 (inactive) in assay [9]; -2.38 (inactive) in assay [11]; 0.333 (inactive) in assay [12]; 0.222 (inactive) in [13]; -0.065 (inactive) in [14].

For `COC(=O)[C@]1(CO)N=C(c2ccc(OCCCO)cc2)O[C@@H]1c1ccccc1CN=[N+]=[N-]`, the composite z-score was 0.477 in [1]; 0.286 in assay [2]; 0.1 in assay [3]; -0.353 in assay [4]; 0.996 in assay [5]; 0.435 in [6]. For the same compound, the composite z-score is 0.341 with Lefty1; -0.342 in assay [8]; -0.0408 in assay [10]; -0.447 in assay [15]; -0.154 in assay [16]; -0.208 in the assay with Torsin-1A (Homo sapiens) [17]. Further, the composite z-score stood at 0.518 with Torsin-1A (Homo sapiens) [18] and 0.583 in assay [19]. Further, the z-score in [7] is -0.232; in assay [9], -0.676 (inactive); in assay [11], -0.394 (inactive); in [12], 1.34 (inactive); in [13], 0.643 (inactive); in [14], 0.224 (inactive).

As to `C=C(COC)/C(=C/C[C@@H](OC(C)=O)c1ccccc1OCCO)c1cc(C(=O)OC)ccc1OC`, the composite z-score in [1] was 2.21; in assay [2], 0.461; in [3], -0.102; in assay [4], -0.325; in assay [5], 0.569; in assay [6], 0.36. Moreover, the composite z-score with Lefty1 is 0.624; in assay [8], 0.344; in assay [10], 0.143; in assay [15], -0.333; in assay [16] it was -0.188; in the assay with Torsin-1A (Homo sapiens) [17], 0.237. In addition, the composite z-score came out at 0.612 in the assay with Torsin-1A (Homo sapiens) [18] and 0.94 in [19]. Also, the z-score was 1.75 in assay [7]; -1.47 (inactive) in assay [9]; -1 (inactive) in assay [11]; -0.765 (inactive) in assay [12]; 11.4 (active) in [13]; 0.323 (inactive) in assay [14].

Regarding `CC(C)(C)OC(=O)CC[C@]1(C(=O)N2CCOCC2)N=C(c2ccc(OCCCO)cc2)O[C@H]1c1ccccc1CN=[N+]=[N-]`, the composite z-score in assay [1] stood at 0.442; in [2], 1.29; in assay [3], 0.527; in assay [4], 0.979; in assay [5] it was 1.42; in assay [6], 1.39. Further, the composite z-score was found to be 0.23 with Lefty1; 1.19 in assay [8]; 1.07 in assay [10]; 1.08 in assay [15]; 0.279 in assay [16]; 1.12 in the assay with Torsin-1A (Homo sapiens) [17]. The composite z-score turned out to be 1.58 with Torsin-1A (Homo sapiens) [18] and 0.242 in assay [19]. Further, the z-score in [7] is -0.423; in assay [9] it was -1.15 (inactive); in [11], -0.569 (inactive); in [12] it was -0.405 (inactive); in [13], -0.263 (inactive); in assay [14], -1.4 (inactive).

For the origin of these results see PubChem BioAssay.
